Assay results as given in PubChem BioAssay (NCI).
“And” between values parts separate entries of the source, which are not always exact repeats. Equal values may be shown once. This is part of a sample that, as a whole, favours compounds with a hit. Of some 83,000 tested, about 20% had one in any assay.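 In brief: 96-well plates, 48 h treatment, single concentration, percent growth endpoint.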 Values without a mark were called inactive. The source made the active and inactive calls. How the source made its calls: active means growth percent below 10; inactive means the rest.

Each molecule was assayed on MDA-MB-468 breast (assay: NCI-60 one-dose screen, 48 h (100 = growth as untreated, 0 = no growth, -100 = all killed)). Details: 10 µM unless noted.
In the case of `N#C/C(=C\c1cccc2cnccc12)n1nnc2cccc(F)c21`, the growth is reported as 31.9%. For `CN1CCN(Cc2ccc(NC(=O)c3nc4ccc5[nH]ncc5c4c4c3CCC4)cc2C(F)(F)F)CC1`, the growth was -59.2% (active). `OCCS` showed a growth of 100%. Work on `CN1CCN(Cc2ccc(NC(=O)c3cncc(C#Cc4[nH]nc5ncncc45)c3)cc2C(F)(F)F)CC1` yielded a growth of 58%. In the case of `O=C(CN1CCOCC1)Nc1ccc2ncnc(Nc3ccc(Oc4cccc(F)c4)c(Cl)c3)c2c1`, the growth is reported as -17.1% (active). In the case of `COc1ccc(NC(=O)c2ccc(Nc3ncnc4c3cnn4-c3cccc(F)c3)cc2)cc1`, the growth is reported as 100%. `O=C(Cn1c(=O)sc2ccccc21)NNS(=O)(=O)c1ccccc1[N+](=O)[O-]` showed a growth of 107%. Molecule `Cc1cc(Nc2nc(-c3ccc(F)cc3)nc3ccccc23)n[nH]1` has a growth of 58.2%. `CN(C)CCCC1(c2ccc(F)cc2)OCc2cc(-c3ccc4cc[nH]c4c3)ccc21` (stereo not given) was tested, and the growth was -27.1% (active). `CCCN=C(N)c1ccc(NC(=O)c2ccc(C(=O)Nc3ccc(C(N)=NCCC)cc3)cc2)cc1` gave a growth of 67.1%. Molecule `CCC(CC)n1c(C)cc(=O)n1C(CC)CC` has a growth of 91.2%. `Nc1ccc(-c2csc(-n3[nH]c(=O)ccc3=O)n2)cc1` was tested, and the growth was 99.3%. With `CCC(CCCN(CC)CCc1ccccc1)OC(=O)c1cc(OC)c(OC)c(OC)c1` (stereo not given) the growth was 93.1%. For `C=C1C(=O)O[C@H]2[C@H]1CC/C(COC(=O)C(=O)c1cn(C)c3ccc(Cl)cc13)=C\CC[C@@]1(C)O[C@@H]21`, the growth was -88.2% (active). In the case of `CC(C)(C)C1=CC(=O)C(C(C)(C)C)=CC1=O`, the growth is reported as 96.7%. `Cc1ccc2nc(SCC(=O)Nc3ccc(-c4nc5ccccc5s4)c(Cl)c3)[nH]c2c1` gave a growth of 101%. Molecule `O=CN1N=C(c2ccc(F)cc2)CC1c1cccc(Nc2ccnc3cc(C(F)(F)F)ccc23)c1` (stereo not given) has a growth of 29.2%. Molecule `CC1(C)CC[C@]23CC[C@]4(C)[C@H](CC[C@@H]5[C@@]6(C)CCCN(CO)C(C)(C)[C@@H]6CC[C@]54C)[C@H]2[C@H]1OC3` has a growth of 84.9%. `CCOC(=O)C1=C(C)N=c2s/c(=C\c3ccccc3O)c(=O)n2C1c1ccc(OC)c2ccccc12` (stereo not given) was tested, and the growth was -77.6% (active). `NC(N)=N/N=C/CO` showed a growth of 107%. `ClC1C2CC(c3ccccc32)C1Cl` (stereo not given) gave a growth of 104%. With `CCOC(=O)Cn1c(O)c(N=Nc2ccc(S(N)(=O)=O)cc2)c2cc(Br)ccc21` the growth was 96.4%. In the case of `COc1ccc2c(c1)c(-c1nc(-c3c[nH]c4ccncc34)cs1)cn2C`, the growth is reported as -60.8% (active). In the case of `CCCOC(=O)C1c2cc3c(cc2CC(C)C1C(=O)OCCC)OCO3` (stereo not given), the growth is reported as 102%. For `COc1ccc(/C=C(\C#N)n2nc3cccc(F)c3n2)cc1`, the growth was 100%. For `COc1ccc(C(=O)c2c(N)c(C#N)cn2-c2cccc(OC)c2)cc1`, the growth was -3.17% (active). `Nc1nc2ccc([C@@H]3Nc4ccc5[nH]ncc5c4[C@H]4[C@H]5CCC(C5)[C@H]43)cc2s1` was tested, and the growth was -14.4% (active). For `Cc1cc[c-]cc1.Fc1c[c-]c(-c2ccccn2)c(F)c1.[Pt+2].c1ccc(P(C[PH+](c2ccccc2)c2ccccc2)c2ccccc2)cc1`, the growth was -2.46% (active). For `O=C(Nc1ccc(-c2nc3ccc(NC(=O)c4ccc(Cl)cc4)cc3[nH]2)cc1)c1ccc(Cl)cc1`, the growth was -10.8% (active). `O=C(Nc1ccc(-c2ccc3c(c2)NC(=O)/C3=C\c2ccc[nH]2)cc1)NC1CC1` was tested, and the growth was -4.36% (active). In the case of `COc1ccc(Cn2cc3c(c2-c2ccccc2)CC(C)(C)c2cnoc2-3)cc1`, the growth is reported as 3.53% (active). In the case of `Cc1ccc(S(=O)(=O)OC2COCOC2C(OS(=O)(=O)c2ccc(C)cc2)C2OCOCC2OS(=O)(=O)c2ccc(C)cc2)cc1` (stereo not given), the growth is reported as 108%. In the case of `CNC(=O)c1cc(Oc2ccc(NC(=O)Nc3ccc(Cl)c(C(F)(F)F)c3)c(F)c2)ccn1`, the growth is reported as -49.1% (active). `COc1ccc2c(c1)nc(N)c1c3cc(C)c(C)cc3cn21` gave a growth of 48.3%. `CC(C)(O)Cn1cc(-c2ccc3nc(OC4CC4)ccc3c2)c2c(N)ncnc21` was tested, and the growth was 89.1% and 50.9%. For `CCOc1cc(/C=N\NC(=O)N/N=C/c2ccc(O)c(OCC)c2)ccc1O`, the growth was 3.75% (active). In the case of `O=Cc1ccccc1C(=O)O`, the growth is reported as -6.83% (active). `O=C1OCC2=C1C(c1ccccc1)c1cc3c(cc1N2CCO)OCO3` (stereo not given) was tested, and the growth was 9.26% (active). With `c1ccc2cc(Cn3c[n+](Cc4ccc5ccccc5c4)c4ccccc43)ccc2c1` the growth was -21% (active). `CCCCC(CC)OC(=O)C(Br)CC` (stereo not given) was tested, and the growth was 106%.
